In PubChem BioAssay (Tox21):
Inconclusive results are not listed. Values without a mark were called inactive. Activity calls are given as the source filed them. Calls come from the whole dose curve; as a rule, active = well fitted cell-killing curve with a large enough effect in the repeat runs; inconclusive = weak or mixed curves, or effect the other way; inactive = flat fitted curve, though single readings scatter.
% is set by controls: 0 for no effect and ±100 for the full control effect.

Test: qHTS RealTime-Glo MT Cell Viability Assay in HepG2 cells - 40 hour (AID 1224870); note: nearly all actives have a fitted effect of over 50% in size
Settings: RealTime-Glo luminescence; series mostly up to 76.8 µM
Text: National Center for Advancing Translational Sciences [NCATS]
NIH Chemical Genomics Center [NCGC]
U.S. Environmental Protection Agency [EPA]
National Institutes of Environmental Health Sciences [NIEHS]
National Toxicology Program [NTP]
U.S. Food and Drug Administration [FDA]
Measure of cell viability is critical in the cell-base assay. Analysis of cell viability is necessary for the characterization of cell responses to cytotoxic drugs and environmental stress. A RealTime-Glo MT Cell Viability Assay to monitor cell viability in real time of continues cell culture during 40 hours of compound treatment was used to screen Tox21 10K library compounds in HepG2 cells. The RealTime-Glo MT Cell Viability Assay is a nonlytic, homogeneous, bioluminescent method to measure cell viability in real time using a simple, plate-based method. The assay involves adding NanoLuc luciferase and a cell-permeant prosubstrate to cells in culture. Viable cells reduce the proprietary prosubstrate to generate a substrate for NanoLuc luciferase. This substrate diffuses from cells into the surrounding culture medium, where it is rapidly used by the NanoLuc Enzyme to produce a luminescent signal. The signal correlates with the number of viable cells, making the assay well suited for cytotoxicity studies.
Tox21 Assay Protocol Summary:
The mixture of HepG2 cell suspension and reagents were dispensed at 600cells/6 ul/well in 1536-well tissue culture treated black solid bottom plates using a Multidrop dispenser. After the assay plates were incubated at a 37 C/5% CO2 incubator for 5 hours, 23 nL of compounds dissolved in DMSO, positive and negative controls was transferred to the assay plate by a pintool work station. The plates were incubated at 37 C for 40 hours. The luminescence intensity were measured at 0h, 8h, 16h, 24h, 32h and 40h time points using ViewLux plate reader during compound treatment.
With `O=Cc1ccccc1S(=O)(=O)O` the outcome was “inactive”. With `COc1ccc(Cl)cc1C` the outcome was “inactive”. For `CCCCCCCCCCCBr`, the outcome was “inactive”. In the case of `CCCCCCCCCCCC(C)=O`, the outcome was “inactive”. In the case of `C=CCn1cc[n+](C)c1`, the outcome was “inactive”. With `Nc1ccc(C(=O)NCC(=O)O)cc1` the outcome was “inactive”. With `O=C(O)P(=O)(O)O` the outcome was “inactive”. In the case of `c1coc(Cn2cccc2)c1`, the outcome was “inactive”. With `CC(O)CCCCn1c(=O)c2c(ncn2C)n(C)c1=O` (stereo not given) the outcome was “inactive”. With `CCCCC(CC)COC(=O)CC#N` (stereo not given) the outcome was “inactive”. In the case of `N#Cc1cc(NC(=O)C(=O)O)c(Cl)c(NC(=O)C(=O)O)c1`, the outcome was “inactive”. With `CC[N+](C)(CC)CC` the outcome was “inactive”. With `CC(C)c1cc(C(C)C)cc(C(C)C)c1` the outcome was “inactive”. With `CC(O)C(CO)C(C)O` (stereo not given) the outcome was “inactive”. In the case of `CC(C)(O)c1ccc(C(C)(C)O)cc1`, the outcome was “inactive”. In the case of `CCC(C)c1nccnc1OC` (stereo not given), the outcome was “inactive”. Compound `NC[C@H]1O[C@H](O[C@H]2[C@H](O)[C@@H](O[C@H]3O[C@H](CO)[C@@H](O)[C@H](N)[C@H]3O)[C@H](N)C[C@@H]2N)[C@H](N)[C@@H](O)[C@@H]1O` has an activity change, negative = cytotoxic of 0.593% [at 15.8 µM]. In the case of `CSC(=O)c1cccc2nnsc12`, the outcome was “inactive”. With `CCCCN1C(=O)c2ccccc2C1=O` the outcome was “inactive”. In the case of `N=C(N)N1CCc2ccccc2C1`, the activity change, negative = cytotoxic was 0.674% [at 6.97 µM]. In the case of `CN1CCN(C(=O)C2CCCCC2)CC1`, the outcome was “inactive”. With `O=C(O)/C=C(\CC(=O)O)C(=O)O` the outcome was “inactive”. In the case of `O=C(c1ccccc1)c1cccc(O)c1`, the outcome was “inactive”. For `CCOCCOCCOC(C)=O`, the outcome was “inactive”. For `CC(C)(Sc1cc(C(C)(C)C)c(O)c(C(C)(C)C)c1)Sc1cc(C(C)(C)C)c(O)c(C(C)(C)C)c1`, the outcome was “inactive”. With `CCC(C)SSC(C)CC` (stereo not given) the outcome was “inactive”. In the case of `CCCCNCC`, the outcome was “inactive”. For `O=Cc1ccc(C(=O)O)cc1`, the outcome was “inactive”. In the case of `O=c1[nH]c(=O)c2cn[nH]c2[nH]1`, the outcome was “inactive”. For `CN(C)CCC[C@@]1(c2ccc(F)cc2)OCc2cc(C#N)ccc21`, the outcome was “inactive”. With `COCCCOc1cc(C[C@@H](C[C@H](N)[C@@H](O)C[C@H](C(=O)NCC(C)(C)C(N)=O)C(C)C)C(C)C)ccc1OC` the outcome was “inactive”. In the case of `Cc1cc(O)c(Cl)cc1C`, the outcome was “inactive”. In the case of `CCCC(C)C(O)CC` (stereo not given), the outcome was “inactive”. With `Cc1ccc(OC(=O)CC(C)C)cc1` the outcome was “inactive”. For `CCCCCCCC(=O)N(C)C`, the outcome was “inactive”. With `O=C(CCBr)N1CCN(C(=O)CCBr)CC1` the outcome was “inactive”. For `CCCCCCC(=O)c1ccccc1`, the outcome was “inactive”. For `CC(C)(C)C(=O)NCCCC(=O)O`, the outcome was “inactive”. With `C=CCCCCCCCCCCCCCC` the activity change, negative = cytotoxic was -8.43% [at 15.8 µM]. In the case of `CC/C=C\CCOC(=O)c1ccccc1`, the outcome was “inactive”.
